# According to PubChem BioAssay AID623901 (Broad Institute, 2012):
# “And” between values parts separate entries of the source, which are not always exact repeats. Equal entries are not always repeated. Out of some 340,000 compounds screened, about 470 (0.14%) were called active. Only a selection was taken, and actives are over-represented in it overall. Values without a mark were called inactive.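 The calls were made as follows: active = mean activation of 30% or more, with every replicate also reaching 30%; inconclusive = mean activation of 30% or more but some replicate falls short; inactive = the rest.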
# Test: small molecules raising miR-122 sensor signal – cell-based, Huh7 psiCHECK-miR122, Renilla luciferase, single point, primary screen (AID 623901);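 also: 0% = median of neutral control wells and 100% = median of positive control wells; higher luciferase signal means stronger suppression of miR-122 activity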
# Details: 48 h, at 12.5 µM, stronger effect = higher value
row,SMILES,activation
1,Cc1ccc(S(=O)(=O)Nc2ccc3ncccc3c2)cc1,-146%
2,COc1ccccc1NC(=O)N(C)C[C@@H]1Oc2ncc(C#CCC(C)C)cc2C(=O)N([C@@H](C)CO)C[C@@H]1C,3.82%
3,COc1ccc(OCCCC(=O)NCCc2ccccc2)cc1,-223%
4,CCC(=O)N(C)C[C@@H]1Oc2ncc(C#CCC3CCCC3)cc2C(=O)N([C@@H](C)CO)C[C@H]1C,7.03%
5,C[C@H](CO)N1C[C@H](C)[C@@H](CN(C)S(=O)(=O)c2ccccc2)Oc2ncc(C#Cc3ccccc3F)cc2C1=O,1.81%
6,CC(C)C#Cc1ccc2c(c1)O[C@H](CN(C)Cc1ccccn1)[C@H](C)CN([C@H](C)CO)S2(=O)=O,-14.1%
7,C[C@H](CO)N1C[C@H](C)[C@@H](CN(C)Cc2ccc3c(c2)OCO3)Oc2c(NC(=O)C3CCOCC3)cccc2C1=O,-319%
8,COCCn1c(SCC(=O)c2[nH]c(C)c(C(C)=O)c2C)nc2ccccc2c1=O,-272%
9,C[C@H](CO)N1C[C@H](C)[C@@H](CN(C)C(=O)Cc2cccnc2)Oc2ncc(-c3ccncc3)cc2C1=O,-1.97%
10,OCC(O)C1OCOC(C(O)CO)C1O (stereo not given),-93%
11,C[C@@H]1CN([C@@H](C)CO)C(=O)c2cc(-c3cncnc3)cnc2O[C@H]1CN(C)Cc1cncnc1,9.2%
12,COc1ccc(CN2CCOC2=O)cc1OC,44.5% (active)
13,O=C(/C=C(O)/C=C/c1ccc(O)cc1)/C=C/c1ccc(O)cc1,-140%
14,COCC(=O)Nc1ccc2c(c1)OC[C@H](C)NC[C@@H](C)[C@H](OC)CN(C)C2=O,-4.6%
15,Cc1noc(C)c1NC(=O)N(C)C[C@@H]1Oc2cc(C#CCC(C)C)ccc2S(=O)(=O)N([C@H](C)CO)C[C@@H]1C,-3.73%
16,CNC[C@H]1Oc2cc(-c3ccc(OC)cc3)ccc2S(=O)(=O)N([C@H](C)CO)C[C@@H]1C,-1.22%
17,COc1ccc(C)cc1S(=O)(=O)NC1CCCCC1,-375%
18,C[C@@H]1CN([C@@H](C)CO)S(=O)(=O)c2ccc(C#CCC3CCCC3)cc2O[C@H]1CN(C)C(=O)CC1CC1,-4.63%
19,CO[C@@H]1CN(C)C(=O)c2cc(NC(=O)C3CCOCC3)ccc2OC[C@H](C)N(C)C[C@H]1C,0.196%
20,CCCC#Cc1ccc2c(c1)O[C@@H](CN(C)C(=O)CC)[C@H](C)CN([C@H](C)CO)S2(=O)=O,-21.9%
21,C[C@@H]1CN([C@H](C)CO)C(=O)c2cc(C#CCN(C)C)cnc2O[C@H]1CN(C)C(=O)Cc1ccncc1,2.45%
22,C=CCNC(=O)c1ccccc1NC(=O)c1ccc(Cl)c(S(=O)(=O)Nc2cccc(C)c2C)c1,-155%
23,C[C@@H]1CN([C@H](C)CO)C(=O)c2cc(C#CC3CCCC3)cnc2O[C@@H]1CN(C)C(=O)C1CCC1,-4.13%

row,SMILES,activation
1,Cc1ccc(-c2ccc3c(c2)O[C@@H](CN(C)C(=O)NC(C)C)[C@@H](C)CN([C@H](C)CO)S3(=O)=O)cc1,-3.11%
2,COCC(=O)N(C)C[C@H]1Oc2cc(C#CC(C)C)ccc2S(=O)(=O)N([C@H](C)CO)C[C@@H]1C,-9.28%
3,COc1ccccc1-c1ccc2c(c1)O[C@H](CN(C)S(=O)(=O)c1ccc(C)cc1)[C@@H](C)CN([C@H](C)CO)S2(=O)=O,2.3%
4,CCCOC(=O)c1[nH]c2c(c1C)C(=O)CC(c1cccs1)C2 (stereo not given),-94%
5,CCCC#Cc1cnc2c(c1)C(=O)N([C@H](C)CO)C[C@H](C)[C@@H](CN(C)Cc1ccccc1)O2,2.96%
6,COc1ccc(NS(=O)(=O)c2ccc(NC(=O)C(C)(C(F)(F)F)C(F)(F)F)cc2)nn1,35.7% (active)
7,C[C@H](CO)N1C[C@H](C)[C@H](CN(C)S(=O)(=O)c2ccccc2)Oc2ncc(-c3cccc(C(F)(F)F)c3)cc2C1=O,11.3%
8,C[C@H]1CN([C@@H](C)CO)C(=O)c2cc(C#CC3(O)CCCC3)cnc2O[C@@H]1CN(C)C(=O)Cc1ccccc1,0.596%
9,COc1cccc2sc(N(CCCN(C)C)C(=O)C(c3ccccc3)c3ccccc3)nc12,74.2% (active)
10,COc1ccc(CNS(=O)(=O)c2cc(-c3cc(C)no3)ccc2C(C)C)cc1,-200%
11,C[C@H]1CN([C@@H](C)CO)C(=O)c2cc(C3=CCCCC3)cnc2O[C@@H]1CN(C)C(=O)Cc1ccccc1,-4.91% and -1.39%
12,C/C=C/c1ccc2c(c1)O[C@H](CN(C)Cc1ccccc1)[C@H](C)CN([C@@H](C)CO)S2(=O)=O,-0.63%
13,O=C(Nc1cc(F)ccc1F)N1C[C@H]2[C@@H](c3ccccc31)[C@@H](CO)N2C(=O)c1ccccc1,-133%
14,C[C@@H]1CN([C@@H](C)CO)C(=O)c2cc(C3=CCCCC3)cnc2O[C@H]1CN(C)CC1CCOCC1,-37.5%
15,Cc1ccc(-c2cnc3c(c2)C(=O)N([C@@H](C)CO)C[C@@H](C)[C@H](CN(C)Cc2ccccc2F)O3)cc1,-34.6%
16,C[C@H](CO)N1C[C@H](C)[C@@H](CN(C)C(=O)Cc2ccncc2)Oc2ncc(C#CCN(C)C)cc2C1=O,3.61%
17,C[C@H](O)C#Cc1ccc2c(c1)O[C@H](CN(C)Cc1cncnc1)[C@H](C)CN([C@@H](C)CO)S2(=O)=O,-0.322%
18,C[C@@H]1CN([C@H](C)CO)C(=O)c2cc(-c3ccncc3)cnc2O[C@@H]1CN(C)C(=O)Cc1cccnc1,-6.69%
19,C[C@H](CO)N1C[C@H](C)[C@@H](CN(C)CC2CCOCC2)Oc2ncc(C#Cc3ccc(F)cc3)cc2C1=O,4.08%
20,C[C@@H]1CN([C@H](C)CO)C(=O)c2cc(-c3ccccc3F)cnc2O[C@H]1CN(C)C(=O)NC1CCCCC1,-3.04%
21,COc1ccc(NS(=O)(=O)c2ccc(NC(=S)NC(=O)CC(C)C)cc2)cc1,-161%
22,CO[C@H]1CN(C)C(=O)c2cc(NS(=O)(=O)c3ccccc3)ccc2OC[C@H](C)N(C)C[C@@H]1C,-1.29%
